{"source": "the supplement of paper PMC9135407", "system": "primary human hepatic stellate cells (donor 1)", "experiment": "scaled lipid accumulation score (0 = DMSO-like, 1 = nortriptyline-like); higher = stronger HSC inactivation (lipid re-accumulation), active = hit call of the paper", "conditions": "48 h", "key": {"[1]": {"conditions": "library stock concentration: 10 mM"}, "[2]": {"conditions": "library stock concentration: 1 mM"}, "[3]": {"conditions": "library stock concentration: 3.33 mM"}}, "note": "Values joined by “and” are separate entries in the source; they are usually repeats but may differ in a detail not shown here. Equal entries are not always repeated. Structures can show the parent of a compound that is named as a salt. Screen size: about 5,800 compounds; about 620 (11%) showed activity. The full list was thinned out, with actives kept by preference. A number with no mark means an inactive call.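 How the source made its calls: active = score above a cut-off or among the top three wells of a plate; in these data no inactive exceeds 0.85.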", "data": [{"smiles": "COc1cc(N2CCC(C(N)=O)CC2)ccc1Nc1nc(N)c(Cl)c(Nc2ccccc2S(=O)(=O)C(C)C)n1", "values": [{"measurement": "scaled lipid accumulation score", "setting": "library stock concentration: 80 uM", "result": "≤ 0"}, {"measurement": "scaled lipid accumulation score", "setting": "library stock concentration: 400 uM", "result": "≤ 0"}, {"measurement": "scaled lipid accumulation score", "setting": "library stock concentration: 2 mM", "result": 0.025}, {"measurement": "scaled lipid accumulation score", "setting": "[1]", "result": 0.537}]}, {"smiles": "O=C(O)CCCCCCC1C(=O)NC(=O)N1CCC(O)C1CCCCC1", "note": "(stereo not drawn)", "values": [{"measurement": "scaled lipid accumulation score", "setting": "[2]", "result": "≤ 0"}]}, {"smiles": "COc1cc(OC)c(C(=O)CCCCN2CCC3(CC2)NC(=O)NC3=O)cc1NS(=O)(=O)c1ccc(C(F)(F)F)cc1.Cl", "values": [{"measurement": "scaled lipid accumulation score", "setting": "[1]", "result": "0.941 (active)"}]}, {"smiles": "O=C(O)CN(CC(=O)O)Cc1cc2c(cc1O)Oc1cc(O)c(CN(CC(=O)O)CC(=O)O)cc1C21OC(=O)c2ccccc21", "note": "[Calcein]", "values": [{"measurement": "scaled lipid accumulation score", "setting": "[1]", "result": 0.169}]}, {"smiles": "COc1ccc2c(c1)c(CC(=O)Oc1ccc(-c3cc(=S)ss3)cc1)c(C)n2C(=O)c1ccc(Cl)cc1", "values": [{"measurement": "scaled lipid accumulation score", "setting": "[2]", "result": "≤ 0"}]}, {"smiles": "COC(=O)[C@H](Cc1ccccc1)NC(=O)/C=C/c1ccc(O)cc1", "values": [{"measurement": "scaled lipid accumulation score", "setting": "[2]", "result": 0.011}]}, {"smiles": "C[C@H](NC(=O)CCc1nc2ccccc2c(=O)[nH]1)c1ccccc1", "values": [{"measurement": "scaled lipid accumulation score", "setting": "[3]", "result": "≤ -0.009"}, {"measurement": "scaled lipid accumulation score", "setting": "[1]", "result": "≤ 0"}]}, {"smiles": "CCCCCC#CCC#CCC#CCCCCCCC(=O)O", "note": "[8,11,14-Eicosatriynoic Acid]", "values": [{"measurement": "scaled lipid accumulation score", "setting": "[2]", "result": "≤ 0"}]}, {"smiles": "CC(C)C[C@H](NC(=O)[C@@H](COC(C)(C)C)NC(=O)[C@H](Cc1ccc(O)cc1)NC(=O)[C@H](CO)NC(=O)[C@H](Cc1c[nH]c2ccccc12)NC(=O)[C@H](Cc1cnc[nH]1)NC(=O)[C@@H]1CCC(=O)N1)C(=O)N[C@@H](CCCNC(=N)N)C(=O)N1CCC[C@H]1C(=O)NNC(N)=O", "note": "[Goserelin acetate]", "values": [{"measurement": "scaled lipid accumulation score", "setting": "library stock concentration: 1.6 mM", "result": "≤ -0.006"}]}, {"smiles": "CC(C)C[C@H](NC(=O)[C@@H](COC(C)(C)C)NC(=O)[C@H](Cc1ccc(O)cc1)NC(=O)[C@H](CO)NC(=O)[C@H](Cc1c[nH]c2ccccc12)NC(=O)[C@H](Cc1cnc[nH]1)NC(=O)[C@@H]1CCC(=O)N1)C(=O)N[C@@H](CCCNC(=N)N)C(=O)N1CCC[C@H]1C(=O)NNC(N)=O", "values": [{"measurement": "scaled lipid accumulation score", "setting": "library stock concentration: 9.6 mM", "result": 0.046}]}, {"smiles": "CCCCCCCC(=O)OC[C@H](CO)OC(=O)CCCCCCC", "note": "[1,2-Dioctanoyl-sn-glycerol]", "values": [{"measurement": "scaled lipid accumulation score", "setting": "[2]", "result": 0.009}]}, {"smiles": "CCCCCCCC(=O)OC[C@H](CO)OC(=O)CCCCCCC", "note": "[1,2-Dioctanoyl-SN-glycerol]", "values": [{"measurement": "scaled lipid accumulation score", "setting": "[2]", "result": "≤ -0.021"}]}, {"smiles": "Cc1ccc(NC(=O)c2cccc(N(C)C)c2)cc1NC(=O)c1ccc(O)cc1", "values": [{"measurement": "scaled lipid accumulation score", "setting": "[1]", "result": "≤ -0.004"}]}, {"smiles": "Br.Br.CN(C)CCCc1cc(C(=O)Nc2ccc(-c3ccncc3)cc2)ccc1O", "values": [{"measurement": "scaled lipid accumulation score", "setting": "[1]", "result": "1.13 (active)"}]}, {"smiles": "COc1ccc(NC(=O)c2ccc(-c3ccc(-c4noc(C)n4)cc3C)cc2)cc1OCCN(C)C", "values": [{"measurement": "scaled lipid accumulation score", "setting": "[1]", "result": 0.491}]}, {"smiles": "CC(C)CCCC(C)N", "note": "(stereo not drawn) [Octodrine]", "values": [{"measurement": "scaled lipid accumulation score", "setting": "library stock concentration: 15.5 mM", "result": 0.024}]}, {"smiles": "CCC(CC)CC1(C(=O)Nc2ccccc2SC(=O)C(C)C)CCCCC1", "values": [{"measurement": "scaled lipid accumulation score", "setting": "[3]", "result": "≤ 0"}, {"measurement": "scaled lipid accumulation score", "setting": "[1]", "result": "≤ 0"}]}, {"smiles": "Cc1nc(-c2ccc(C(F)(F)F)cc2)sc1C(=O)NCc1ccc(OC(C)(C)C(=O)O)cc1", "values": [{"measurement": "scaled lipid accumulation score", "setting": "[2]", "result": "≤ 0"}]}, {"smiles": "CN(C)CC/C=C1/c2ccccc2COc2ccccc21.Cl", "note": "[Doxepin hydrochloride]", "values": [{"measurement": "scaled lipid accumulation score", "setting": "library stock concentration: 6.3 mM", "result": "1.34 (active)"}]}, {"smiles": "CN(C)CC/C=C1/c2ccccc2COc2ccc(CC(=O)O)cc21", "note": "[Olopatadine HCl]", "values": [{"measurement": "scaled lipid accumulation score", "setting": "[3]", "result": "≤ 0"}, {"measurement": "scaled lipid accumulation score", "setting": "[1]", "result": "≤ 0"}]}, {"smiles": "CN(C)CCC=C1c2ccccc2COc2ccccc21", "note": "[Doxepin hydrochloride]", "values": [{"measurement": "scaled lipid accumulation score", "result": 0.633}, {"measurement": "scaled lipid accumulation score", "setting": "[1]", "result": "0.495 and 0.707 and 0.72"}]}, {"smiles": "C(=C/CCN(C)C)(/c1c2cccc1)\\c3c(cccc3)CC2.Cl", "note": "[Amitriptyline hydrochloride]", "values": [{"measurement": "scaled lipid accumulation score", "setting": "[1]", "result": "1.11 (active)"}]}, {"smiles": "CN(C)CC/C=C1/c2ccccc2COc2ccc(CC(=O)O)cc21", "values": [{"measurement": "scaled lipid accumulation score", "setting": "[1]", "result": "≤ 0"}]}, {"smiles": "CN(C)CC/C=C1/c2ccccc2COc2ccc(CC(=O)O)cc21", "note": "[Olopatadine]", "values": [{"measurement": "scaled lipid accumulation score", "setting": "library stock concentration: 5.9 mM", "result": "≤ -0.006"}]}, {"smiles": "CN(C)CCC=C1c2ccccc2CCc2ccccc21", "note": "[Annoyltin]", "values": [{"measurement": "scaled lipid accumulation score", "setting": "[1]", "result": 0.841}]}, {"smiles": "CN(C)CCC=C1c2ccccc2CCc2ccccc21.Cl", "note": "[Amitriptyline HCl]", "values": [{"measurement": "scaled lipid accumulation score", "setting": "[1]", "result": "0.863 (active)"}]}, {"smiles": "CN(C)CCC=C1c2ccccc2CCc2ccccc21", "note": "[Amitriptyline hydrochloride]", "values": [{"measurement": "scaled lipid accumulation score", "setting": "library stock concentration: 6.4 mM", "result": 0.347}, {"measurement": "scaled lipid accumulation score", "setting": "[1]", "result": 0.6}]}, {"smiles": "CN(C)CCC=C1c2ccccc2COc2ccccc21", "note": "[Doxepin]", "values": [{"measurement": "scaled lipid accumulation score", "setting": "[1]", "result": 0.731}]}, {"smiles": "CN(C)CCC=C1c2ccccc2CCc2ccccc21", "note": "[Amitriptyline HCl]", "values": [{"measurement": "scaled lipid accumulation score", "setting": "[3]", "result": 0.187}]}, {"smiles": "CN(C)CCC=C1c2ccccc2CCc2ccccc21", "note": "[Amitryptiline hydrochloride]", "values": [{"measurement": "scaled lipid accumulation score", "result": 0.821}]}, {"smiles": "CN(C)CCC1(c2ccc(Cl)cc2)Cc2ccccc2C(=O)O1", "note": "(stereo not drawn)", "values": [{"measurement": "scaled lipid accumulation score", "setting": "[1]", "result": 0.575}]}, {"smiles": "C[C@H]1[C@H](OC(=O)CCC(=O)O)O[C@@H]2O[C@@]3(C)CC[C@H]4[C@H](C)CC[C@@H]1[C@@]24OO3", "values": [{"measurement": "scaled lipid accumulation score", "setting": "[1]", "result": "≤ 0"}]}, {"smiles": "C[C@H]1[C@H](OC(=O)CCC(=O)O)O[C@@H]2O[C@@]3(C)CC[C@H]4[C@H](C)CC[C@@H]1[C@@]24OO3", "note": "[Artesunate]", "values": [{"measurement": "scaled lipid accumulation score", "setting": "[3]", "result": 0.009}, {"measurement": "scaled lipid accumulation score", "setting": "library stock concentration: 5.2 mM", "result": "≤ 0"}, {"measurement": "scaled lipid accumulation score", "setting": "[1]", "result": "≤ 0"}]}, {"smiles": "C/C=C/C/C=C/CCC(=O)[C@H]1O[C@H]1C(N)=O", "note": "[Cerulenin]", "values": [{"measurement": "scaled lipid accumulation score", "setting": "[2]", "result": "≤ 0"}, {"measurement": "scaled lipid accumulation score", "setting": "library stock concentration: 22.4 mM", "result": 0.518}]}, {"smiles": "CCCCCC(O)C=CC1C=CC(=O)C1CCCCCCC(=O)O", "note": "(stereo not drawn) [8-iso Prostaglandin A1]", "values": [{"measurement": "scaled lipid accumulation score", "setting": "[2]", "result": "≤ 0"}]}, {"smiles": "CCCCCC(O)C=CC1C=CC(=O)C1CCCCCCC(=O)O", "note": "(stereo not drawn) [15-epi Prostaglandin A1]", "values": [{"measurement": "scaled lipid accumulation score", "setting": "[2]", "result": "≤ 0"}]}, {"smiles": "N[C@@H](Cc1c[nH]cn1)C(=O)O", "note": "[L-Histidine hydrochloride]", "values": [{"measurement": "scaled lipid accumulation score", "setting": "[1]", "result": "≤ -0.07"}]}, {"smiles": "COC1=CC(=O)C=C(OC)C1=O", "note": "[2,6-dimethoxyquinone]", "values": [{"measurement": "scaled lipid accumulation score", "setting": "[1]", "result": 0.299}]}, {"smiles": "CC(C)NCC(O)c1ccc(O)c(O)c1", "note": "(single isomer, unassigned; (-)) [(-)-Isoproterenol hydrochloride]", "values": [{"measurement": "scaled lipid accumulation score", "result": "≤ 0"}, {"measurement": "scaled lipid accumulation score", "setting": "[1]", "result": "≤ -0.055"}]}, {"smiles": "CC[C@H]1C(=O)OC[C@@H]1Cc1cncn1C", "note": "[Isopilocarpine nitrate]", "values": [{"measurement": "scaled lipid accumulation score", "setting": "[1]", "result": "≤ 0"}]}, {"smiles": "COc1cccc(OC)c1OCCNCC1CSc2ccccc2O1", "note": "(stereo not drawn) [Benoxathian hydrochloride]", "values": [{"measurement": "scaled lipid accumulation score", "setting": "[1]", "result": 0.629}]}]}
